Measured values reported in PubChem BioAssay (NCATS).
Results filed as inconclusive are left out. Calls of active or inactive are those of the source. Unless noted, the call rests on the fitted dose curve; in most records, active means well fitted curve in the direction sought with a large enough effect; inconclusive means small, poorly fitted or top-dose-only effect, or another doubt; inactive means no such curve, though single readings can be large; an effect the other way counts as inactive or inconclusive.

Experiments:
[1] = target: Thyrotropin-releasing hormone receptor (Homo sapiens) (UniProt P34981); test: qHTS for Small Molecule Agonists and Allosteric Enhancers of Human TRH Receptor: Validation Screen for Agonists (AID 493127;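 active means calcium activation more than 3 SD above the typical response in the agonist read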;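 further: intracellular calcium rise by fluo-8 fluorescence before TRH EC20 addition; 0% is about no effect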); conditions: TRH receptor agonist cell assay; at 2 µM; stronger effect = higher value
Thyrotropin-releasing hormone receptor (Homo sapiens), sequence (P34981 whole entry, looked up): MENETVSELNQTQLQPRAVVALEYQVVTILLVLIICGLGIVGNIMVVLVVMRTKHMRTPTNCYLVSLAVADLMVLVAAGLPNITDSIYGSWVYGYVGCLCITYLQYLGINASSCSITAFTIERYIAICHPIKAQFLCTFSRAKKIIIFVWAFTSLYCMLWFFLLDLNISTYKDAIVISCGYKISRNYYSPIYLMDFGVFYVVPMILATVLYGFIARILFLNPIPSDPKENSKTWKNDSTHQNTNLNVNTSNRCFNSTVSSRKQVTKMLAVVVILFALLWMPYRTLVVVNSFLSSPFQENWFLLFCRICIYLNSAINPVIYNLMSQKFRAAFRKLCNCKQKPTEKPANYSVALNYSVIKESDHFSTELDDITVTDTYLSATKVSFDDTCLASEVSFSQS
Method in brief: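 Cells 2000/well, 10% FCS, 18 h 33.5C/5% CO2 → fluo-8 Ca dye, RT 30 min–1.5 h → FDSS baseline 10 × 1 s → compound added → 230 cycles (1 s/cycle) agonist mode. TRH controls.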

[2] = qHTS for Inhibitors of Cell Surface uPA Generation: Validation Assay (AID 493164); further: 0% is about no effect
Method in brief: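 RAW 264.7 cells (4000/well) were plated overnight, then exposed for 18 h at 37 C, 5% CO2 to compounds in a 7-point 1:5 titration (2.45 nM–38.3 uM final). Intracellular ATP was read by ATP-Lite luminescence.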

[3] = Validation screen for small molecules that induce DNA re-replication in SW480 colon adenocarcinoma cells (AID 504364); further: 0% is about no effect
Method in brief: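 250 cells/well; compound pinned in; 48 hr, 37 C, 5% CO2; Hoechst added, 40 min; nuclear fluorescence imaged, 405 ex / 500-530 em; re-replication scored as increase in high-intensity nuclei.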

[4] = target: Peptidyl-prolyl cis-trans isomerase NIMA-interacting 1 (Homo sapiens) (UniProt Q13526); test: qHTS Validation Assay to Find Inhibitors of Pin1 (AID 504536; active means well fitted inhibition curve with a large enough effect in the polarisation, with a control signal flat, not every such curve was filed as active; the % refers to the polarisation; further: potency means the concentration at half of the fitted maximal effect)
Peptidyl-prolyl cis-trans isomerase NIMA-interacting 1 (Homo sapiens), sequence (Q13526 whole entry, looked up): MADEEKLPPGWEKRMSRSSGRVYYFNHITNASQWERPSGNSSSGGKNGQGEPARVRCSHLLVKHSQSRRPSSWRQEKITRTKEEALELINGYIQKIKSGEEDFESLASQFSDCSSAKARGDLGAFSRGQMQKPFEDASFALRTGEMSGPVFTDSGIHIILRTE
Method in brief: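 Fluorescence polarization competition: compounds (titration) displace HiFluor-488-labeled Pin1-1b peptide from Pin1 (0.3 uM final) in pH 7.5 HEPES buffer with DTT, 10 min at room temperature; %Activity normalized to no-enzyme wells, curves fitted.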

[5] = target: Phosphoglycerate kinase, glycosomal (Trypanosoma brucei brucei) (UniProt P07378); test: qHTS Validation Assay to Find Inhibitors of Phosphoglycerate Kinase (AID 504547); further: potency means the concentration at half of the fitted maximal effect
Phosphoglycerate kinase, glycosomal (Trypanosoma brucei brucei), sequence (P07378 whole entry, looked up): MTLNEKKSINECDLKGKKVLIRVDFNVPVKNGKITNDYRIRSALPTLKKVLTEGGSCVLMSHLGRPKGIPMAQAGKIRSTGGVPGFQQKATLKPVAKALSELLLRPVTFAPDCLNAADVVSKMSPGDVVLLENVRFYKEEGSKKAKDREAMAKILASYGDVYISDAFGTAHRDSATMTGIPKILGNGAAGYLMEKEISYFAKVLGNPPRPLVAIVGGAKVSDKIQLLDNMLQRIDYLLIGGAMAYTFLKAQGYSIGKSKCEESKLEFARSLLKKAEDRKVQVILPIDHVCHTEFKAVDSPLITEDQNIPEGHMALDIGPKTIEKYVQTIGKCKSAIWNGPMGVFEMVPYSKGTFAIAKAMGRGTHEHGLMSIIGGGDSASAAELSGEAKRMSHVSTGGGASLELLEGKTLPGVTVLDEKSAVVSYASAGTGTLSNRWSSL
Method in brief: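 Inhibition of the enzyme is judged by a Kinase-Glo Plus luminescent signal following a one-hour incubation at room temperature. Because 1,3-BPG is unstable, it is made in situ by GAPDH at 100nM final; no-PGK wells define the baseline.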

[6] = target: Ubiquitin carboxyl-terminal hydrolase 1 (Homo sapiens) (UniProt O94782); test: Inhibitors of USP1/UAF1: Pilot qHTS (AID 504865); further: potency means the concentration at half of the fitted maximal effect; nearly all actives have a fitted effect of over 35% in size
Ubiquitin carboxyl-terminal hydrolase 1 (Homo sapiens), sequence (O94782 whole entry, looked up): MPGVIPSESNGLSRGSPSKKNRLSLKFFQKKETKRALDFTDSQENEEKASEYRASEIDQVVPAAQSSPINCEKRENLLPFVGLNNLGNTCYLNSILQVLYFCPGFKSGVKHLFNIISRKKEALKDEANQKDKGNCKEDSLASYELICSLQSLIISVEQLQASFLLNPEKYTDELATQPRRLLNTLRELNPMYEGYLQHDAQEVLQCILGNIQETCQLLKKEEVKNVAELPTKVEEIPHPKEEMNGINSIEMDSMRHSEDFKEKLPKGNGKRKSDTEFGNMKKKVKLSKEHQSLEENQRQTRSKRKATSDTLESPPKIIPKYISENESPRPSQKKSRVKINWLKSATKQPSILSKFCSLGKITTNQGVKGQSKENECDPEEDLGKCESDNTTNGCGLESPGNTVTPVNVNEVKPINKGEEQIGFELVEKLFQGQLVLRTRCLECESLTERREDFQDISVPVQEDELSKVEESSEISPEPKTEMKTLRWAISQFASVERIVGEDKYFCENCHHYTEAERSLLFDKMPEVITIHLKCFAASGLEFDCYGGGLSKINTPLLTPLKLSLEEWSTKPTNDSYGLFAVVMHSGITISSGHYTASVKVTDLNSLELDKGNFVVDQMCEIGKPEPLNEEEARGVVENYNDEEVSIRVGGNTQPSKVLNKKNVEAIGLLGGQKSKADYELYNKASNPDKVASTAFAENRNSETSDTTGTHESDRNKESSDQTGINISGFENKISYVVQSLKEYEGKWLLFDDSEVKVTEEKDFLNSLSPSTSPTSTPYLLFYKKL
Method in brief: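 Enzyme-free wells gave the negative control, while test wells held 1nM USP1/UAF1 preincubated with compound for 15 min at room temperature. Ub-Rho at 150nM final started the reaction, and fluorescence at 480/540 nm was recorded kinetically.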

[7] = target: Voltage-gated inwardly rectifying potassium channel KCNH2 (Homo sapiens) (UniProt Q12809); test: qHTS Assay for Small Molecule Inhibitors of the Human hERG Channel Activity (AID 588834);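 further: top concentration of the series differs between compounds; on the % scale 0 is the no-effect control and ±100 the full control effect; lower thallium flux fluorescence means stronger hERG block; nearly all actives have a fitted effect of over 50% in size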
Method in brief: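 Blockade is seen as reduced FluxOR thallium-flux fluorescence in U2OS cells expressing hERG from a BacMam construct, in Opti-MEM with 2% FCS. Concentration-response data fitted to the Hill equation for AC50.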

[8] = target: Glucagon-like peptide 1 receptor (Homo sapiens) (UniProt P43220); test: qHTS of GLP-1 Receptor Agonists: LOPAC Validation (AID 624148);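 further: luminescence from a luciferase reporter switched on by cAMP; 0% is about no effect; higher luminescence signal means agonism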
Glucagon-like peptide 1 receptor (Homo sapiens), sequence (P43220 whole entry, looked up): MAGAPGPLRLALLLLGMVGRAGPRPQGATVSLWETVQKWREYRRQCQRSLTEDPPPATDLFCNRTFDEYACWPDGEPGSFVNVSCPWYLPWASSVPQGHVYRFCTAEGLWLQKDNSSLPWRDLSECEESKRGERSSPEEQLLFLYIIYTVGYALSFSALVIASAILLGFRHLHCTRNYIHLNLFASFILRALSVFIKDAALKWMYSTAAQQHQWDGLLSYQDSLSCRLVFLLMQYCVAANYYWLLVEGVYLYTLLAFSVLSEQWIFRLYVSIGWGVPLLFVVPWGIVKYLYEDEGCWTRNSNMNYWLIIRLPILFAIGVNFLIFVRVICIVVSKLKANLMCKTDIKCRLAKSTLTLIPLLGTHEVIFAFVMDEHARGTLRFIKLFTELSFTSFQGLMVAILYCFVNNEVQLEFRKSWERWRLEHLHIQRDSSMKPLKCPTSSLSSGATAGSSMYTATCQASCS
Method in brief: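 Agonism scored as increased luciferase luminescence driven by cAMP in HEK293 clones carrying GLP-1R. Cells settled 12 hours, received compound for 4-6 hr at 37 deg C, 5% CO2, and were read after 12 min detection reagent at RT.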

[9] = qHTS of Nrf2 Activators: LOPAC Validation (AID 624149); further: 0% is about no effect
Method in brief: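 Luminescence read-out of ARE-luciferase activation: AREc32_Fluc cells treated with compounds for 24 hr at 37 deg C, then lysed with Steady-Glo for 30 min at room temperature before reading.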

[10] = HTS Assay for Allosteric Antagonists of the Human D2 Dopamine Receptor: Hit Validation in HTRF (AID 624455);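 further: stable D1 dopamine receptor cell line scored for blocking the D1 response; on the % scale 0 is the no-effect control and ±100 the full control effect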
Method in brief: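 First, antagonism was screened by calcium flux in a force-coupled, inducible Hek293 Trex D2 line challenged with EC80 dopamine. Hits then went into an HTRF assay in cells stably expressing D1, testing inhibition of the D1 response.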

[11] = target: Arylsulfatase A (Homo sapiens) (UniProt P15289); test: qHTS screen for enhancers of Arylsulfatase A (ASA1): LOPAC Validation Assay (AID 720538); further: potency means the concentration at half of the fitted maximal effect
Arylsulfatase A (Homo sapiens), sequence (P15289 whole entry, looked up): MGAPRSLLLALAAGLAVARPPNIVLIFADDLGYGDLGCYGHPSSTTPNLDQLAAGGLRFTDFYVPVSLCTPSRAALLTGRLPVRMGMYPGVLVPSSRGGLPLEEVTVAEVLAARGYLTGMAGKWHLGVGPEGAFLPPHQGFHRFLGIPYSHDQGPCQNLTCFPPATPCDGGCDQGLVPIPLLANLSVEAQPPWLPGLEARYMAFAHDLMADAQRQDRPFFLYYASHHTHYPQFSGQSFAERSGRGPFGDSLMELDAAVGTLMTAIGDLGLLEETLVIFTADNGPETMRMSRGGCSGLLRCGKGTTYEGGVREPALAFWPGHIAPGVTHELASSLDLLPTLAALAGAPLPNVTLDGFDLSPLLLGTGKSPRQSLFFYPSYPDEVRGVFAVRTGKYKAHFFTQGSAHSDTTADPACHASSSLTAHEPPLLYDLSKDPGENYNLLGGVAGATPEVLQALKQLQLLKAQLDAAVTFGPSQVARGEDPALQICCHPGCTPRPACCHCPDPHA
Method in brief: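 Cell-based enhancement test: residual ASA activity in SV40-transformed I179S patient fibroblasts is measured by pNCS turnover (0.5mM final, 14h, room temperature) following 48h compound incubation; higher fluorescence indicates activation.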

[12] = qHTS for compounds that reverse cellular toxicity of Amyloid beta (A-beta) peptide in yeast: LOPAC Validation Assay (AID 720559);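 further: plate controls were DMSO for no effect and equimolar ferric chloride plus clioquinol rescue for full effect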
Method in brief: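 Here, A-beta-toxic yeast grow with test compounds at 30 C for 48 hr before optical density at 600 nm is recorded; data are normalized against DMSO and the FeCl3-clioquinol control.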

[13] = qHTS for Activators of Parkin Expression: LOPAC Validation Assay (NLuc Reporter) (AID 720572;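 further: 0% = DMSO and 100% = positive control compound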)
Method in brief: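 Parkin promoter-driven FLuc/NLuc neuronal reporter cells; 24 h plating, 7-pt dose response, 24 h at 37 C/5% CO2; FLuc then NanoLuc reagent, 10 min each, luminescence; DMSO/positive control normalized.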

[14] = qHTS for Activators of Parkin Expression: LOPAC Validation Assay (FLuc Reporter) (AID 720573;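 further: 0% = DMSO and 100% = positive control compounds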)
Method in brief: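 Readout is FLuc luminescence from neuronal reporter cells (Parkin promoter, FLuc plus NLuc) after 24 h compound exposure in dose response. Values normalized to neutral DMSO and positive-control compounds.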

[15] = target: Hexokinase-4 (Homo sapiens) + Glucokinase regulatory protein (Homo sapiens) (UniProt P35557+Q14397); test: qHTS assay for inhibitors of recombinant human GCK-GKRP interaction: ADP-Glo assay (AID 743206);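 further: plate controls were DMSO plus enzyme for no effect and no enzyme for full effect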
Hexokinase-4 (Homo sapiens) + Glucokinase regulatory protein (Homo sapiens), sequence (P35557 whole entry, looked up): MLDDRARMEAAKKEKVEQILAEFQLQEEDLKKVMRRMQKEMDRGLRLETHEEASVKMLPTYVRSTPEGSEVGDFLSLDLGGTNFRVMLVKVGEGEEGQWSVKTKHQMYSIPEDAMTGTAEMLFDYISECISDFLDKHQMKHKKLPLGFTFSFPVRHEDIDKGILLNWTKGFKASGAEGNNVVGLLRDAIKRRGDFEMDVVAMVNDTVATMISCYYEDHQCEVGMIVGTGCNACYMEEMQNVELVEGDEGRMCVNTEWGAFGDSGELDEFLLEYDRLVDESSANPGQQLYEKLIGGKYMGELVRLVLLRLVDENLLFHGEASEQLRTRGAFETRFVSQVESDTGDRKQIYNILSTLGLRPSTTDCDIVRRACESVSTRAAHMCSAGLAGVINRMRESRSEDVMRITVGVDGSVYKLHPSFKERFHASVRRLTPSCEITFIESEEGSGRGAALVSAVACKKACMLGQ
Hexokinase-4 (Homo sapiens) + Glucokinase regulatory protein (Homo sapiens), sequence (Q14397 whole entry, looked up): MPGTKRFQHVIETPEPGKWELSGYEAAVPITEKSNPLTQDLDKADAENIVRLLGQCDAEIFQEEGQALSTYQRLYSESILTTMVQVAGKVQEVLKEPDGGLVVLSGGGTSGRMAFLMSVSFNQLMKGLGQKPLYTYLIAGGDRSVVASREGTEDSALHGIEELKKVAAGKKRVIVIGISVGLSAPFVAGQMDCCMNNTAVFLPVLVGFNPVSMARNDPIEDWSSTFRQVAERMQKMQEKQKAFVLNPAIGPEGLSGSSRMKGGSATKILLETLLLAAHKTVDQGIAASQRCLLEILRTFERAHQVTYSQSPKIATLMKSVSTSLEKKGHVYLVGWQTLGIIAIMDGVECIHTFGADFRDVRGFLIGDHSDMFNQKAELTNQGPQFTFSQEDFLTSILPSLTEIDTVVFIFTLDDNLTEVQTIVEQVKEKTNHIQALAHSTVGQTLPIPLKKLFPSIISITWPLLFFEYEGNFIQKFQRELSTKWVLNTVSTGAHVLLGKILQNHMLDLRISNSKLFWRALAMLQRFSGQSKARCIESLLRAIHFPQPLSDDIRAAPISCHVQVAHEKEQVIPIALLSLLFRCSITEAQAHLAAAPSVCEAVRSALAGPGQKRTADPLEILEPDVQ
Method in brief: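 GST-GCK and FLAG-GKRP (15 nM each in the dispensed mix, with 2 uM S6P) react with 0.4 mM ATP and 5 mM glucose (final) in Hepes pH 7.6 for 60 min at room temperature. ADP is measured by ADP-Glo luminescence.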

[16] = qHTS Assay for Identifying Gametocytocidal Compounds (AID 743244);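 further: on the % scale 0 is the no-effect control and ±100 the full control effect; actives lower the fluorescent signal which means gametocytes are killed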; conditions: P. falciparum 3D7 stage III-V gametocytes, alamarBlue, 72 h; max response: stronger effect = lower value
Method in brief: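 P. falciparum 3D7 stage III–V gametocytes (20,000 cells/well) were exposed to compounds for 72 h at 37 °C, 5% CO2. AlamarBlue was then added for 24 h; decreased resorufin fluorescence (Ex 525/Em 598 nm) indicated loss of viability.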

[17] = Natriuretic polypeptide receptor (hNpr1) antagonism - Pilot counterscreen GloSensor control cell line (AID 1347045; calls by dose curve; further: potency means the concentration at half of the fitted maximal effect)
Method in brief: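 Luminescence was read before and 20 min after adding 50 uM SNP, which stimulates soluble guanylyl cyclase. The HEK293 cells expressing the GloSensor cGMP sensor had been preloaded with 2% reagent for 2 h and treated with compound.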

[18] = NS1 protein of Zika virus - qHTS assay to identify small molecule inhibitors in human HEK 293 cells (AID 1347053);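 further: series mostly up to about 46 µM; plate controls were infected untreated cells for no effect and uninfected cells for full effect; nearly all actives have a fitted effect of over 55% in size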
Method in brief: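 HEK 293 cells, seeded 20 h at 37 C, were pretreated with compound 1 h, then infected with ZIKV MR766 (MOI = 0.5) for 24 h. NS1 was read by TR-FRET with two anti-NS1 antibodies, normalized to uninfected and infected wells.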

[19] = target: T1, Tyrosine-protein phosphatase non-receptor type substrate 1 (Homo sapiens) + Leukocyte surface antigen CD47 (Homo sapiens) (UniProt P78324+Q08722); test: CD47-SIRPalpha protein protein interaction - LANCE assay qHTS validation (AID 1347057; active means well fitted curve in the direction sought with a large enough effect in the signal ratio, with a control signal flat, not every such curve was filed as active; the % refers to the signal ratio; further: series mostly up to about 38 µM; 0% is about no effect)
T1 sequence (P78324 whole entry, looked up): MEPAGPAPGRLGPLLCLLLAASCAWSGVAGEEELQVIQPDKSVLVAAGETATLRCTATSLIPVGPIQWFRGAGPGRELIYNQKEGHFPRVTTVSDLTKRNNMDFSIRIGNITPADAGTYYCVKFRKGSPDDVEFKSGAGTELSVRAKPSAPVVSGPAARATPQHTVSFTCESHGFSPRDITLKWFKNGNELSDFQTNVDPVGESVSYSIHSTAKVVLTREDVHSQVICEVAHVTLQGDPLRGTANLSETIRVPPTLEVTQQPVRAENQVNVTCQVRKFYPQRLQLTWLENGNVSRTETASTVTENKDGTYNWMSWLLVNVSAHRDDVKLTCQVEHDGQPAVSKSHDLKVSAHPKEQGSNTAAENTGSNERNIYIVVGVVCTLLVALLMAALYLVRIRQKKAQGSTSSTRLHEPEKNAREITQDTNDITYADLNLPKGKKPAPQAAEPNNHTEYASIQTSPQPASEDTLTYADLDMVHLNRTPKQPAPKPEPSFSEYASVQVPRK
T1 sequence (Q08722 whole entry, looked up): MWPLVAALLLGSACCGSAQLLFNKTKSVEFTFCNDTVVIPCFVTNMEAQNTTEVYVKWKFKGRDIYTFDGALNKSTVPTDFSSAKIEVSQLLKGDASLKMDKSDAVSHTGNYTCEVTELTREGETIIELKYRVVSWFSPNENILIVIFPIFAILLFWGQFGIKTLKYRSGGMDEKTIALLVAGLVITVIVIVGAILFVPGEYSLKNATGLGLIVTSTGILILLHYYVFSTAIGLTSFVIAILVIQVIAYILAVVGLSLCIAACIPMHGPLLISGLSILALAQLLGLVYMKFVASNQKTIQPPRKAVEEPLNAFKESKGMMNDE
Method in brief: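 First, His-tagged CD47 and Eu-labelled anti-His antibody met the compound for 30 min; next, site-specifically biotinylated SIRPalpha was added for 30 min; finally streptavidin-APC was added before reading the TR-FRET ratio.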

[20] = target: T1, Tyrosine-protein phosphatase non-receptor type substrate 1 (Homo sapiens) + Leukocyte surface antigen CD47 (Homo sapiens); test: CD47-SIRPalpha protein protein interaction - Alpha assay qHTS validation (AID 1347059)
Method in brief: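 Binding is measured by AlphaScreen proximity: Ni-NTA acceptor beads capture His-CD47, streptavidin donor beads capture biotin-SIRPalpha. Each of three additions (SIRPalpha with compound, CD47, beads) incubates 30 min at room temperature protected from light.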

Nc1c(S(=O)(=O)O)cc(Nc2ccc(Nc3nc(Cl)nc(Nc4ccc(S(=O)(=O)O)cc4)n3)c(S(=O)(=O)O)c2)c2c1C(=O)c1ccccc1C2=O
inactive: activation [1] 1.5% | outcome [2] | outcome [3] | Potency [7] | outcome [8] | outcome [9] | outcome [10] | outcome [12] | outcome [13] | Potency [14] | outcome [15] | max response [16] 27.3% | outcome [18] | outcome [19]
active: Potency [4] 2.39 µM | Potency [5] 5.36 µM | Potency [6] 6.31 µM | Potency [11] 26.9 µM | Potency [17] 9.27 µM | Potency [20] 11.7 µM
